The experiment is described as follows: NCI Yeast Anticancer Drug Screen. Data for the rad50 strain (AID 155).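 Further: 0% = growth of vehicle-only cultures of the same strain.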 Particulars: S. cerevisiae rad50 strain growth inhibition, stronger effect = higher value. Here is the method: Growth inhibition of yeast strains with defined genetic alterations is measured as a screen for potential anti-cancer activity. Selected strains with alterations in DNA damage repair or cell cycle control were exposed to compounds and growth inhibition was measured relative to vehicle treated controls. The strain used in this assay is rad50

Setting [1] is: at 5.0 µM (retest, dose inferred, filed as 0.5).
The mark [2] stands for this setting: at 50.0 µM (retest, dose inferred, filed as 5.0).

About 79,000 compounds went through this panel and 15% of them were active in at least one assay; those are over-represented in the sample as a whole. Unmarked numbers belong to inactive results. The source made the active and inactive calls. No stated cut-off is given here; in the data, active means growth inhibition above about 70%; inactive means the rest.

In the case of `CCCCC(CC)(CCC)CCN` (configuration not stated), the growth inhibition runs as follows: under setting [1], 1%; under setting [2], 93% (active); (at 50.0 µM) 1.65%.
In the case of `CCc1nc(N)nc(N)c1-c1ccc(NCCN)c([N+](=O)[O-])c1`, the growth inhibition is -20% under setting [1], -26% under setting [2] and 98.7% (active) (at 50.0 µM).
On to `CC1=NC(C)=C(/C(C)=N/NC(=O)c2ccccc2O)C(C)/C1=C(/C)NNC(=O)c1ccccc1O` (configuration not stated), for which the growth inhibition is 16% under setting [1], 16% under setting [2] and 74.7% (active) (at 50.0 µM).
In the case of `Cc1cc(O)c2c(c1)C(=O)c1c(c(O)cc(O)c1-c1c(O)cc(O)c3c1C(=O)c1cc(C)cc(O)c1C3=O)C2=O`, the growth inhibition under setting [1] was 14%, the growth inhibition under setting [2] was 60% and the growth inhibition (at 50.0 µM) was 64.8%.
Turning to `COc1cccnc1/C=N/NC(N)=S`, the growth inhibition was -4% under setting [1], 58% under setting [2] and 69.5% (at 50.0 µM).
As to `Cc1ccc(N)c(Cc2c(O)ccc3ccccc23)c1`, the growth inhibition under setting [1] was 2%, the growth inhibition under setting [2] is 79% (active) and the growth inhibition (at 50.0 µM) is 98.2% (active).
Taken in the same sequence, the figures for `O=S(=O)(O)c1ccc(O)c2cc(Nc3ccccc3)ccc12` were -3%, -26% and 44%.
For the molecule `OC[P+](CO)(CO)C12CC3CC(CC(C3)C1)C2`, the growth inhibition was 12% under setting [1], 13% under setting [2] and 48.5% (at 50.0 µM).
With `CC(C)(N=Nc1ccc([N+](=O)[O-])cc1)[N+](=O)[O-]`, the growth inhibition runs as follows: under setting [1], 26%; under setting [2], 97% (active); (at 50.0 µM) 95.8% (active).
Consider `FC(F)(F)C(C1=NC(C(F)(F)F)(C(F)(F)F)N=C(N2CCOCC2)O1)C(F)(F)F`, for which the growth inhibition runs as follows: under setting [1], 24%; under setting [2], 33%; (at 50.0 µM) 24.8%.
Turning to `N#CC1C=C(Cl)c2ccc(Cl)cc2N1C(=O)c1ccccc1` (configuration not stated), the growth inhibition is 2% under setting [1], 96% (active) under setting [2] and 98.8% (active) (at 50.0 µM).
With `CCC[CH2][Sn]([CH2]CCC)([O]C(=O)c1c(F)cccc1F)[O]C(=O)c1c(F)cccc1F`, the growth inhibition under setting [1] was 80% (active), the growth inhibition under setting [2] was 80% (active) and the growth inhibition (at 50.0 µM) is 88.8% (active).
`N#CCCN(CCCN1CCOCC1)C(=S)Nc1cccc(C(F)(F)F)c1`: the growth inhibition was 34% under setting [1], 44% under setting [2] and 42.9% (at 50.0 µM).
Consider `FC(F)(F)c1nc(S)cc(=S)[nH]1`, for which the growth inhibition runs as follows: under setting [1], 1%; under setting [2], 13%; (at 50.0 µM) -21.2%.

The values are drawn from PubChem BioAssay (NCI).
